The source of these data is PubChem BioAssay AID720650 (Broad Institute, 2013).

Each structure is given as a SMILES string. Values without a mark were called inactive. The source made the active and inactive calls. No rule for the calls is given here. Where only a bound is given, the exact number is not on record here.

This assay is described as follows: C difficile toxins, biochemical counterscreen, UDPG substrate absence, confirmatory dose response (AID 720650). The settings on record: series mostly up to 19.5 µM; activity change, negative = inhibition: at the top concentration.
For the molecule `CN1CCN(C(CNC(=O)c2ccc(Br)o2)c2ccc(F)cc2)CC1` (stereo not drawn), the “activity change, negative = inhibition” value was -7.41%.
For `COc1ccc2[nH]c3c(=O)n(CCCCC(=O)NCCN4CCCC4)c(=S)[nH]c3c2c1`, the AC50 is 18.5 µM (active).
As to `NC(=O)NN=C1CC2CC1C1C=CCC21` (stereo not drawn), the “activity change, negative = inhibition” value is -12.3%.
On to `COc1ccccc1Oc1cn[nH]c1-c1ccc(O)cc1O`, for which the AC50 was 11.6 µM (active).
For `CCN(C(=O)COC(=O)c1cccnc1SC)C1CCCCC1`, the “activity change, negative = inhibition” value is 2.92%.
On to `COc1ccccc1C1=NNC(=NCc2ccccc2)SC1`, for which the AC50 is over 39 µM.
On the same count and under the same terms, under `COc1ccccc1OCC(=O)Nc1ccc(-c2nnc(-c3ccco3)o2)cc1` stands over 39 µM.
For `COc1ccc(C=C2CCC3C(=O)CCCC3(C)C2=O)cc1` (stereo not drawn), the “activity change, negative = inhibition” value is -3.53%.
As for `Cc1ccc(S(=O)(=O)N2CCC(C(=O)OCC(=O)NCCc3ccccc3)CC2)cc1C`, the “activity change, negative = inhibition” value was 6.81%.
For `FC(F)(F)c1cc(CCN2CCNC[C@H]2Cc2cccc3ccccc23)cc(C(F)(F)F)c1`, the AC50 was 19.9 µM (active).
Regarding `COc1cc2oc3ccc(C#Cc4ccccn4)cc3c(=O)c2cc1OC`, the “activity change, negative = inhibition” value was -8.45%.
Consider `COCC(=O)N1CC[C@@H]2[C@H]1c1cc(-c3ccc(F)cc3)ccc1N(C)[C@H]2CO`, for which the AC50 was 7.2 µM (active).
With `COc1ccc(C(NC(C)=O)c2cc(Cl)c3cccnc3c2O)cc1` (stereo not drawn), the “activity change, negative = inhibition” value was -11%.
Take `Nc1ccc(-c2nc3ccc(N)cc3o2)cc1`: the AC50 is 12.5 µM (active).
Regarding `O=C(/C=C/c1ccc(O)cc1)c1ccccc1`, the AC50 is 9.92 µM (active).
On to `O=C(Cc1ccccc1)NNC(=S)NC(=O)c1cccnc1`, for which the AC50 is over 39 µM.
On the same count and under the same terms, under `Oc1ccccc1-c1cnc2cccnn12` stands over 39 µM; under `COc1ccc(/C=C(/C#N)C(=O)Nc2ccc(O)cc2)cc1C(=O)O`, 12.2 µM (active).
